Measured values: PubChem BioAssay AID504690 (Sanford-Burnham Center for Chemical Genomics, 2011)
About 2,700 (0.77%) of roughly 350,000 compounds were called active.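 How the source made its calls: active means inhibition reaching at least a set limit at 20 µM in the primary screen (cut at about 59% in these data); inactive means the rest.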 The entries come from a sample that favours actives as a whole.

tested on: glucose-6-phosphate dehydrogenase-6-phosphogluconolactonase (Plasmodium falciparum 3D7); assay: inhibition of malaria parasite G6PD (PfGluPho) – biochemical, fluorescence intensity, uHTS, primary screen (AID 504690); settings: PfGluPho enzyme, NADPH resazurin-diaphorase fluorescence; at 20 µM; hits give high values;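 further: 0% = DMSO wells with substrate and 100% = DMSO wells lacking glucose-6-phosphate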

Compound | inhibition
COc1c(O)cccc1-c1nnn(CCC(=O)OCC(=O)c2ccccc2)n1 | 6.47% (inactive)
COc1ccc(S(=O)(=O)N2CCOCC2)cc1NC(=O)Cc1coc2cc(C)ccc12 | -4.24% (inactive)
CS(=O)(=O)Nc1cccc(-c2cn3ccccc3n2)c1 | -10.9% (inactive)
O=C(CN(CC1CCCO1)C(=O)CNS(=O)(=O)c1ccc(F)cc1)NCc1ccco1 (stereo unspecified) | 9.81% (inactive)
O=C(N/N=C/c1ccccn1)C12CC3CC(CC(C3)C1)C2 | -7.42% (inactive)
Oc1c(CN2CCOCC2)ccc(CN2CCOCC2)c1O | 91.2% (active)
CCOC(=O)Cn1nnnc1C | -8.58% (inactive)
Cc1ccc(Cc2c(-c3ccccc3)nc3ccc(Cl)cn23)cc1 | 37.4% (inactive)
COc1ccc(Cl)cc1-n1c(=S)sc2c(=O)n(-c3ccc(F)cc3)c(SCC(=O)O)nc21 | 86.6% (active)
CC(C)C[C@@H](NC(=O)[C@H]1CCCN1C(=O)Cc1ccccc1)C(N)=O | -7.04% (inactive)
CCOC(=O)c1sc(NC(=O)CSc2nc(C)cc(C(F)(F)F)n2)c(C#N)c1C | 60.4% (active)
CCc1cccc(C)c1N1C(=O)CN(Cc2ccccc2)C1=S | 8.09% (inactive)
CC(C)Cc1nnc(N)s1 | -0.68% (inactive)
O=C(NCCc1ccccc1)C(=O)NCC1OCCN1S(=O)(=O)c1cccs1 (stereo unspecified) | -3.06% (inactive)
O=C1C(Cl)=C(Oc2ccccc2)C(=O)c2ccccc21 | 128% (active)
CC(=O)Nc1ccc(CC#N)cc1 | -8.66% (inactive)
N#Cc1ccccc1-n1c(N)c(C(=O)N2CCCC2)sc1=S | 60% (active)
Cc1cccc(N2C(=O)N3[C@H](c4ccc(F)cc4)[C@@H]4C(=O)N(C5CCCCC5)C(=O)[C@@H]4[C@]3(Cc3ccccc3)C2=O)c1 | -21.6% (inactive)
O=C1CC(C(F)(F)C(F)(F)C(F)(F)C(F)(F)F)=Nc2ccccc2N1 | 6.19% (inactive)
C/C=C/C=C/C(=O)OCC(=O)Nc1ccc(Cl)cc1 | 8.86% (inactive)
Cc1cc(Nc2ccc(Br)cc2)nc2ccccc12 | 86.8% (active)
COc1ccc2[nH]c(=O)c(C3c4cc(OC)c(OC)cc4CCN3C(=O)c3ccco3)cc2c1 (stereo unspecified) | 8.2% (inactive)
Cc1cccc(C)c1NC(=O)C1CCCN1C(=O)OC(C)(C)C (stereo unspecified) | -0.36% (inactive)

Compound | inhibition
Cc1cc(N)n2nc(-c3ccc(C(C)(C)C)cc3)cc2n1 | 84.5% (active)
COC(=O)CCCC1=CC2=CC(=O)C(C)(OC(=O)c3cccs3)C(=O)C2=CN1CC(C)C (stereo unspecified) | 61.6% (active)
OC(CNC1CCCC1)COc1ccc(F)cc1 (stereo unspecified) | 11.3% (inactive)
Cc1ccc2nnn(Cc3cccc(C(C)(C)C)c3O)c2c1 | 4.75% (inactive)
O=C(COC(=O)Cc1ccc(F)cc1)Nc1cc(S(=O)(=O)N2CCOCC2)ccc1N1CCCC1 | -0.28% (inactive)
O=C(COC(=O)c1cccc(Cl)c1)NC1CCCCCCC1 | 17.2% (inactive)
CN(C)C(=O)c1ccc(NC(=O)COC(=O)c2cc3c(s2)CCCCC3)cc1 | -5.04% (inactive)
Cc1ccc(NCc2n[nH]c(=S)n2-c2ccccc2)cc1Cl | 17.7% (inactive)
NC(=O)c1c(NC(=O)CSc2nnc(-c3ccco3)n2N)sc2c1CCCC2 | 7.61% (inactive)
COc1ccccc1C(=O)Nc1ccccc1C(=O)Nc1ccccc1 | 8.55% (inactive)
O=C(CSc1nnc(SCc2ccc(Cl)cc2)s1)N/N=C/c1ccccc1Cl | 75.1% (active)
Cc1cc(C(F)(F)F)nc(SCC(=O)Nc2nccs2)n1 | 14.7% (inactive)
O=C(COC(=O)/C(=C/c1cccs1)c1cccs1)NCc1ccccc1Cl | -3.87% (inactive)
CCCCC1=CC2=CC(=O)C(C)(OC(=O)CC)C(=O)C2=CN1CCCOC(C)C (stereo unspecified) | 34.2% (inactive)
COc1ccc(NC(=O)CCC(=O)Nc2nnc(C3CCCCC3)s2)cc1 | -7.47% (inactive)
Cc1ccc(-c2cn3cc(C)ccc3n2)cc1 | 104% (active)
Cc1cccc(N2CCC(NCc3c(C(=O)N4CCCCC4)nc4c(C)cccn34)CC2)c1 | -3.68% (inactive)
CCN(CCCCOC(=O)c1ccc(OC)c(OC)c1)C(C)Cc1ccc(OC)cc1 (stereo unspecified) | -1.86% (inactive)
O=c1c2c(nc3nc[nH]n13)CCC2 | 16.4% (inactive)
CC(C)(C)NC(=O)NC(=O)COC(=O)C1c2ccccc2Oc2ccccc21 | -18.1% (inactive)
O=C(N/N=C\c1cccnc1)c1cc(-c2ccccc2)nc2c(Cl)cccc12 | 8.75% (inactive)
O=C(CN1CCOCC1)Nc1ccccc1 | -18.6% (inactive)
NC1=CC(=O)C(=O)c2cccnc21 | 51.8% (inactive)

Compound | inhibition
Cn1sc(=O)c2cc(S(=O)(=O)NC3CC3)ccc21 | 66.3% (active)
CN(C)S(=O)(=O)c1ccc(Cl)c(NC(=O)COC(=O)CC(NC(N)=O)c2ccc(Cl)cc2)c1 (stereo unspecified) | -3.62% (inactive)
CC1(C)NC(=O)N(CC(=O)N2CCN(S(=O)(=O)c3ccccc3F)CC2)C1=O | -13.8% (inactive)
CC(C)(C)n1ncc2c(=O)n(Cc3c(Cl)cccc3Br)cnc21 | -2.98% (inactive)
CCC[C@H]1CCCC/C=C\CCCC(=O)OCCN1C(=O)OC(C)(C)C | -3.27% (inactive)
O=C1C=CC(=O)N1c1ccc(N2CCCCC2)cc1 | 59.2% (active)
CC(Oc1ccc(F)cc1)C(=O)N1CCN(c2ncccn2)CC1 (stereo unspecified) | 8.63% (inactive)
NC(=O)CN1CCCC1c1ccc2c(c1)OCCO2 (stereo unspecified) | 7.24% (inactive)
CCc1cc(C(N)=O)c(NC(=O)c2ccc(OC)cc2)s1 | 63.8% (active)
COc1ccc(NC(=O)c2sc(N3CCOCC3)nc2-c2ccccc2)c(OC)c1 | 7.35% (inactive)
CC(C)NC(=O)/C(C#N)=C\c1ccc(N(C)C)c(Br)c1 | -1.04% (inactive)
COc1ccc(OCc2n[nH]c(=S)n2N)cc1 | 71.3% (active)
CC(C)(C)NS(=O)(=O)CC12CCC(CC1=O)C2(C)C (stereo unspecified) | -13.3% (inactive)
CC1(OC(=O)CCc2ccccc2)C(=O)C=C2C=C(c3ccc(C#N)cc3)N(CCc3ccccn3)C=C2C1=O (stereo unspecified) | 44.1% (inactive)
Cc1ccccc1Nc1c([N+](=O)[O-])ccc2nonc12 | -0.06% (inactive)
COc1ccccc1OCCC(=O)OCC(=O)NCc1ccccc1 | 9.79% (inactive)
CC(=O)Nc1sc2c(c1C(c1cccc(F)c1)N1CCN(CCO)CC1)CCCC2 (stereo unspecified) | 7.18% (inactive)
Cc1ccc2nc(-c3ccc(Br)cc3)cn2c1 | 91.8% (active)
COc1ccccc1CN1CC(C(=O)NCCc2cn[nH]c2)CCC1=O (stereo unspecified) | -1.62% (inactive)
CCN(C(=O)COC(=O)CCC(=O)c1cccs1)C1CCCCC1 | -5.84% (inactive)
COc1ccc(Nc2ncc(F)c(N3CCOCC3)n2)cc1 | -2.57% (inactive)
COc1ccc(C(=O)N2CCN(c3ncccn3)CC2)cc1S(=O)(=O)N1CCOCC1 | 4.39% (inactive)
O=C(Nc1cccc(Cl)c1)Nc1ccccc1NS(=O)(=O)c1cccs1 | -1.49% (inactive)

Compound | inhibition
COc1ccc(-c2cc(C)nc3nc(N)nn23)cc1 | -2.23% (inactive)
CC1CCCCC1NC(=O)CSc1nnc(N)s1 (stereo unspecified) | -8.21% (inactive)
COc1ccc(NC(=O)CN2C(=O)COc3ccc(S(=O)(=O)N4CCOCC4)cc32)c(OC)c1 | -0.58% (inactive)
COc1ccccc1N1CCN(c2nc(C)cc(=O)[nH]2)CC1 | 15.1% (inactive)
COc1cccc(-n2c(=S)sc3c(=O)n(-c4ccccc4C)c(SCC(=O)O)nc32)c1 | -2.42% (inactive)
COc1cc2c(C(=O)N(C)c3cc(Cl)ccc3OC)cn(C)c(=O)c2cc1OC | -11.9% (inactive)
CC1(c2ccc3ccccc3c2)NC(=O)N(CC(N)=O)C1=O (stereo unspecified) | -14% (inactive)
CCc1cc(C(=O)c2ccc(OC)cc2)c(NC(=O)CN2CCN(C)CC2)s1 | -3.28% (inactive)
O=S(=O)(NC1CC1)c1ccc(F)c(F)c1 | 1.75% (inactive)
Cc1ccc(NC(=O)Cn2c(C)csc2=O)cc1 | 3.32% (inactive)
Nc1ccc2[nH]c(=S)sc2c1 | 74.7% (active)
Cc1ccc(Nc2nc(CSc3nnnn3-c3ccccc3)cc(=O)[nH]2)cc1 | 2.74% (inactive)
NC(=O)c1c(Nc2nc3c(F)cccc3s2)sc2c1CCCC2 | 63.4% (active)
CC(C)C[C@H](NC(=O)N1CCn2c1nc1ccccc12)C(=O)NC1CC1 | -6.34% (inactive)
Cc1nc2ccc(NC(=O)c3cccc(S(=O)(=O)N4CCOCC4)c3)cc2s1 | 19.6% (inactive)
COc1cccc(C(=O)Nc2nnc(S(=O)(=O)N3CCCCC3)s2)c1 | 112% (active)
COc1ccc2[nH]c(=O)c(CNc3ccc(C)c(C)c3)cc2c1 | 41% (inactive)
CCCN(CCC)C(=O)C1c2ccccc2Oc2ccccc21 | -24.1% (inactive)
CN1CCN(NC(=O)c2ccc(S(=O)(=O)N3CCCCCC3)cc2)CC1 | 5.23% (inactive)
C=CCOc1ccccc1/C=N/NC(=O)Cc1ccccc1 | 4.68% (inactive)
COCC(=O)N(C)C[C@H]1Oc2cc(Br)ccc2S(=O)(=O)N([C@H](C)CO)C[C@H]1C | -15.7% (inactive)
Cc1ccc(CSCCNC(=O)CN(c2ccc(F)cc2)S(C)(=O)=O)cc1 | -11.7% (inactive)
